Screens as filed in PubChem BioAssay.
sEH activator = soluble epoxide hydrolase activators, primary screen, biochemical, human sEH; activation, % at 2 µM; purified human sEH enzymatic activity, activator screen; Bifunctional epoxide hydrolase 2 (Homo sapiens), P34913; actives 0.04% (n = 91,000); in the data active = activation above about 37%
CYP2C19 inh = blockers of cytochrome P450 2C19 activity – biochemical, luminescence, ADME assay, primary screen; P33261; inhibition, % at 5 µM; actives 21% (n = 96,000); AID 778, 2007; CYP2C19 Supersomes, luciferin-H EGE luminescence, 30 min;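 active = CYP2C19 inhibition above a set limit at 5 µM in the primary screen, cut at about 50% in these data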;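 note: plate controls were negative control wells for no effect and 2.5 mM tranylcypromine positive control for full effect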
Target sequence (P33261 whole entry, looked up): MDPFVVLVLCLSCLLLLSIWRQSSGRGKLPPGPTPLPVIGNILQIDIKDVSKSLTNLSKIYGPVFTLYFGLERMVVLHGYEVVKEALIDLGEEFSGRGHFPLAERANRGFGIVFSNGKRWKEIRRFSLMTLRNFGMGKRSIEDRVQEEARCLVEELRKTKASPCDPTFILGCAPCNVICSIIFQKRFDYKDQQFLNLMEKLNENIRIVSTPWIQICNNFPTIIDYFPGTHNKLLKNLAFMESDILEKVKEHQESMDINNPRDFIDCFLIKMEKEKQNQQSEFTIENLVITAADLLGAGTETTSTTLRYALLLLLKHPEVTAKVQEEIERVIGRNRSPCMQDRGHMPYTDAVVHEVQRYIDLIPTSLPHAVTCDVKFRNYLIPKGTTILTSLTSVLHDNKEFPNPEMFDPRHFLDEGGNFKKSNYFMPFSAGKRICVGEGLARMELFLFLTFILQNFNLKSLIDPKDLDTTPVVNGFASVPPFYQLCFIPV
CYP2C9 act = human CYP2C9 activators, primary screen, biochemical, luminescence; Cytochrome P450 2C9 (Homo sapiens), P11712; recombinant CYP2C9, luciferin-H conversion; active compounds read high; factor 1 = untreated enzyme, 0 = blocked; activation factor at 5 µM; actives 1.4% (n = 96,000); AID 1024, 2008;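 active = activation factor of 2 or more for CYP2C9 at a 5 µM dose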;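 note: 0 = sulfaphenazole-blocked wells and 1 = vehicle-only wells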
CYP2C19 activ = human CYP2C19 activators, primary screen, biochemical, luminescence; activation factor at 5 µM; recombinant CYP2C19, luciferin-H EGE luminescence; active compounds read high; 0 = fully inhibited enzyme, 1 = untreated enzyme; 96,000 tested, under 10 active; Cytochrome P450 2C19 (Homo sapiens), P33261; AID 1025, 2008;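 active = activation factor of at least 2 at 5 µM in the primary screen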;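 note: 0 = wells with 2.5 mM tranylcypromine and 1 = vehicle-only wells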
sEH inhibitor = soluble epoxide hydrolase inhibitors, primary screen, biochemical, human sEH; Bifunctional epoxide hydrolase 2 (Homo sapiens), P34913; recombinant human sEH enzymatic activity assay; inhibition, % at 2 µM; actives 0.34% (n = 91,000); in the data active = inhibition above about 80%
CYP2C9 inhib = blockers of cytochrome P450 2C9 activity – biochemical, luminescence, ADME assay, primary screen; CYP2C9 Supersomes, luciferin-H conversion; actives 20% (n = 96,000); P11712; inhibition, % at 5 µM;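 active = blocking of liver enzyme CYP2C9 beyond about 50% at 5 µM, limit read from the data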
The depositor's hits bear a star; . = no result shown. In the library only some 27% were active in any assay of this set; here they are far more common.

SMILES	sEH activator	CYP2C19 inh	CYP2C9 act	CYP2C19 activ	sEH inhibitor	CYP2C9 inhib
Cc1csc(NC(=O)C2CCCN2C(=O)Oc2ccccc2)n1 (stereo not given)	.	12	0.9	0.9	.	6
O=C(Nc1cc(N2CCOCC2)ncn1)Nc1cccc2ccccc12	-9	13	2*	0.9	8	-102
COc1ccc(OC)c(S(=O)(=O)NC(C)(C)C)c1	-5	52*	0.8	0.5	7	20
CC(C)CNC(=O)COC(=O)c1ccc(Cl)c(S(N)(=O)=O)c1	3	0	1.1	1	-1	-8
CC1CCN(C(=S)c2ccc3c(c2)OCO3)CC1	-2	99*	0.7	0	3	27
CC(OC(=O)CN1C(=O)NC(C)(C)C1=O)C(=O)c1ccccc1 (stereo not given)	2	60*	0.8	0.4	0	24
Oc1ccc(-c2nnc(-c3ccc(O)cc3)nn2)cc1	14	-6	1.9	1.1	-11	-90
O=C(CSc1nc2ccccc2c(=O)n1CCC(=O)N1CCCCC1)NCc1ccccc1	4	.	.	.	-4	.
O=C(CSc1ncnc2c1cnn2-c1ccccc1)Nc1ccc2c(c1)OCO2	-13	28	0.4	0.7	14	63*
Cc1cccc(CC2CC(=O)N(C3CCCCC3)C2=O)c1 (stereo not given)	-1	99*	0.4	0	1	58*
Cc1onc(-c2ccccc2)c1C(=O)Nc1ccncc1	-19	92*	0.1	0.1	22	90*
CCc1ccc(NC(=O)CSc2nnc(CNC(=O)c3c(F)cccc3Cl)o2)cc1	-13	21	0.5	0.8	15	52*
Cc1cccc(C(=O)N(C)c2nnc(-c3ccncc3)s2)c1	2	.	.	.	1	.
COc1ccc(-c2nc(CC(=O)O)cs2)cc1	8	-15	1	1.1	-5	-4
COc1cc(OC)c(C#N)c(S(=O)(=O)Cc2ccccc2)c1	-3	96*	1.4	0	3	-44
CCOC(=O)N1CCN(C(=O)CSc2nc3c(cnn3-c3ccccc3)c(=O)[nH]2)CC1	4	22	0.3	0.8	0	67*
COc1ccc(CCNC(=O)CSc2cc(=O)[nH]c(N)n2)cc1OC	2	-3	1.1	1	-2	-9
COCCNC(=O)CS(=O)(=O)Cc1nc(-c2ccc(C)cc2)oc1C	.	20	0.7	0.8	.	25
CC(C)[C@H](NC(=O)Nc1ccc(Oc2ccccc2)cc1)C(=O)O	5	0	0.7	1	-7	29
Cc1ccc(C2CN=NC23CCc2ccccc2C3=O)cc1 (stereo not given)	7	75*	0.7	0.3	-8	26
COc1ccc(CC(NC(C)=O)C(=O)N2CCN(C(=O)Nc3ccc(Cl)cc3)CC2)cc1OC (stereo not given)	-48	16	0.7	0.8	47	30
Cc1ccc(NC(=O)N2CCC(NC(=O)C(C)(C)C)CC2)cc1	1	6	1	0.9	-4	4
N#CC1(P(=O)(c2ccccc2)c2ccccc2)CC1	.	-16	1	1.2	.	-1
Cc1noc(C)c1CSCC(=O)N1CCN(c2ccc(F)cc2)CC1	-9	63*	0.5	0.4	7	46
N#Cc1cnn(-c2ncnc3sc4c(c23)CCCC4)c1N	7	39	0.1	0.6	-6	89*
SMILES	sEH activator	CYP2C19 inh	CYP2C9 act	CYP2C19 activ	sEH inhibitor	CYP2C9 inhib
COC(=O)c1ccc(S(=O)(=O)N2CCCCCC2)cc1	2	44	0.7	0.6	-3	26
O=S(=O)(NCCc1ccccc1)c1cccc2nsnc12	-6	99*	0.4	0	4	59*
O=C(CSc1nccn1-c1ccc(Cl)cc1)NCc1ccc2c(c1)OCO2	4	100*	0	0	0	98*
O=C(Nc1ccccc1C(=O)NCCc1ccccc1)c1ccco1	-8	54*	0.3	0.5	7	71*
Cn1c(=O)c2c(SCc3c(F)cccc3Cl)nc(CC(C)(C)C)nc2n(C)c1=O	-2	3	0.7	1	0	32
COC(=O)C1=C(C)NC2=C(C1c1ccc(O)cc1)S(=O)(=O)c1ccccc12 (stereo not given)	-7	62*	0.1	0.4	8	87*
COCc1cc(C)nc(SCC(=O)c2ccc(O)c(O)c2)c1C#N	-6	40	1.2	0.6	6	-19
COc1cccc(CNn2c(-c3cccc(C)c3)nc3ccccc3c2=O)c1	12	98*	0	0	-14	98*
COCCNS(=O)(=O)c1cccc2cccnc12	8	9	1.6	0.9	-4	-56
COc1ccc(C2(CNC(=O)/C=C\c3ccco3)CCCC2)cc1OC	-10	28	0.6	0.7	11	36
Cc1ccc(C2CC(c3cccc(C)c3)n3ncnc3N2)cc1 (stereo not given)	-1	96*	0.4	0	5	57*
CCOc1ccc(S(=O)(=O)NCc2ccco2)c2ccccc12	0	64*	1.1	0.4	1	-14
CC(=O)c1c(N2CCC(C(N)=O)CC2)nc(=S)n(-c2ccccc2)c1C	11	0	1	1	-9	-3
O=S1(=O)C=C(Sc2nnc(-c3ccccc3)o2)c2ccccc21	.	-16	1.1	1.2	.	-10
COc1cc(OC)cc(C(=O)Nc2ccccc2NC(C)=O)c1	6	35	0.7	0.7	-5	26
CCCCP(=O)(CCCC)Cc1ccccc1O	-8	-9	1.1	1.1	10	-15
O=C(NCCCn1ccnc1)c1cc(-c2cccs2)on1	-3	79*	0.5	0.2	4	48
CCOC(=O)c1c(C)n(C)c2ccc(OCC(N)=O)cc12	-1	4	0.7	1	1	34
Cc1cc(C)c(S(=O)(=O)n2ccc(-c3ccc(OCCN(C)c4ccccn4)cc3)n2)c(C)c1	-4	14	0.4	0.9	5	57*
COc1ccc(NC(=O)NCc2ccncc2)cc1	1	31	0.4	0.7	-1	60*
Cn1c(=O)n(CCOc2ccc(Cl)cc2Cl)c2ccccc21	-11	18	0.9	0.8	12	13
O=C(CN(C(=O)Cn1nnc(-c2cccs2)n1)c1cnc2ccccc2c1)NCC1CCCO1 (stereo not given)	.	35	0.3	0.7	.	75*
Fc1ccc(CNc2cnccn2)cc1	-3	10	0.8	0.9	5	17
Cc1nc2sc(C(c3ccco3)N3CC(C)OC(C)C3)c(O)n2n1 (stereo not given)	-2	3	1.1	1	3	-14
CCN1CCCC1CNC(=O)C1CCN(Cc2nc(-c3cccc(Br)c3)oc2C)CC1 (stereo not given)	-10	-20	1.1	1.2	12	-11
Cn1c(=O)cc(OCCCC(=O)NCc2ccccn2)c2ccccc21	-10	8	1	0.9	10	1
